A selection: hits, their analogues and other compounds. The true share with any hit is near 5.7%.
hgDAF12 agonist = agonists of H. glycines DAF-12 nuclear receptor | 1.8% of 370,000 active | HEK293 GAL4-hgDAF12 UAS-luciferase reporter, agonist luminescence; normalized to butyrate control | activation, % at 6.8 µM;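 active means activation above a cutoff set at the mean of all screened compounds plus 3 SD, cut at about 10% in these data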;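 further: 0% = DMSO wells and 100% = sodium butyrate wells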
hcDAF-12 act = activators of H. contortus DAF-12 nuclear receptor | HEK293 hcDAF-12 lit1-tk-luc reporter, luminescence; 0% DMSO, 100% Δ7-dafachronic acid | 1.4% of 370,000 active | activation, % at 6.8 µM;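 active means activation above the mean of all tested compounds plus 3 SD, cut at about 5.5% in these data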;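 further: 100% = response to 3 µM Δ7-dafachronic acid high control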
DAX1 inh-1 = blocks DAX1 repression of SF-1 activated StAR promoter. HEK293T StAR-luciferase reporter, SF-1/DAX-1 repression relief. inhibition, % at 6.8 µM. 1.1% of 370,000 active. AID 652010;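 active means inhibition above the mean over all tested compounds plus 3 SD, cut at about 3.6% in these data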;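 further: 0% = DAX-1 cells with DMSO and 100% = cells lacking DAX-1 with DMSO; higher inhibition means more luminescence from relief of DAX-1 repression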
AHR activator = activates the human aryl hydrocarbon receptor. P35869. AHR-responsive luciferase reporter cells, luminescence. activation, % at 5 µM. 2.5% of 320,000 active; in the data active means activation above about 47%;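 further: 0% = vehicle wells and 100% = reference agonist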
DAX1 inh-2 = NR0B1 (DAX1) inhibition; 0.99% of 340,000 active; inhibition, % at 6.75 µM; HEK293 Gal4-DAX1 luciferase reporter, luminescence; P51843; AID 504766;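 active means inhibition above the mean over all tested compounds plus 3 SD, cut at about 4.2% in these data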;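 further: 0% = DAX1-transfected cells with DMSO and 100% = empty-vector control cells with DMSO; inhibition shows as a rise in luminescence from relieved DAX1 repression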
Target sequence (P51843 207-470 limits assumed): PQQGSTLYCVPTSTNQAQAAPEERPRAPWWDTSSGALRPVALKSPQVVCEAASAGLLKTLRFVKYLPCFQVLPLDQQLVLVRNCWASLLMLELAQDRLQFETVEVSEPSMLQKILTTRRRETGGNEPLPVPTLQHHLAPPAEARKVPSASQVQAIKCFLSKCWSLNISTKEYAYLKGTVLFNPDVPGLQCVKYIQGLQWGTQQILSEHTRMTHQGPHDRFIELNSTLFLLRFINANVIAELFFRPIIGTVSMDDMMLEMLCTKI
ssDAF12 agonist = activators of S. stercoralis DAF-12 nuclear receptor. HEK293 ssDAF-12/GRIP1 lit1-tk-luc reporter, luminescence; % of 3 µM dafachronic acid response. activation, % at 6.8 µM. 1% of 370,000 active. AID 652126;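 active means activation above the mean over all tested compounds plus 3 SD, cut at about 0.9% in these data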;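 further: 0% = DMSO-only wells and 100% = 3 µM delta7-dafachronic acid wells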
DAX1 conf = NR0B1 (human) inhibition, confirmation; shares compounds with DAX1 inh-1; HEK293T StAR-promoter luciferase reporter, SF-1/DAX-1 repression; inhibition, % at 6.8 µM; 87% of 2,400 active; AID 652134;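 active means inhibition above the average of every tested compound plus 3 SD, cut at about 3.8% in these data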;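 further: 0% = DAX-1 cells with DMSO and 100% = no DAX-1 control cells with DMSO; active compounds raise luminescence by relieving repression of the StAR reporter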
SF1 mutant ctr = counter-screen for DAX1 inhibitors: nonselective inhibitors with SF-1 AF2 mutant; 78% of 2,400 active; shares compounds with DAX1 inh-1; AID 652136; inhibition, % at 6.8 µM; HEK293 StAR-luciferase, luminescence;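 active means inhibition above the mean of all tested compounds plus 3 SD, cut at about 3% in these data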;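 further: 0% = DAX-1 transfected cells with DMSO and 100% = cells without DAX-1 with DMSO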
LXR ag = LXR-beta agonism as hcDAF-12 counter-screen; shares compounds with hcDAF-12 act; HEK293 Gal4-LXR tk-luc reporter, luminescence, 24 h; normalized: DMSO 0%, positive control 100%; activation, % at 6.8 µM; 3,400 tested, under 10 active; AID 743027;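 active means mean percent activation of the reporter above a cutoff set as the average over tested compounds plus their standard deviation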
Target sequence (P55055 whole entry, looked up, the tested form may be a part): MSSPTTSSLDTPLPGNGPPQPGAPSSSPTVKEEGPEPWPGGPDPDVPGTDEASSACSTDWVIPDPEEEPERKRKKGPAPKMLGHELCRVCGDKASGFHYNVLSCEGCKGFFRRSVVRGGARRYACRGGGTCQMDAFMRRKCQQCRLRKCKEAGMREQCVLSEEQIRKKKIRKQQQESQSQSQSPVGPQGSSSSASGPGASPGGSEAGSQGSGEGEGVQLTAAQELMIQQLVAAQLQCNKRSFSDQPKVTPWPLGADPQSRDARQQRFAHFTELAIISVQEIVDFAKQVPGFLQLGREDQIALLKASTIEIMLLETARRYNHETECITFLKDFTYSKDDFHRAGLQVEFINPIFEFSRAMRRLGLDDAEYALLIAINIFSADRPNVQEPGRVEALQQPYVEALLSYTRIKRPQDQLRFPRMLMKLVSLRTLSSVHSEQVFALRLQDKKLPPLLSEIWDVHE
hcDAF12 conf = hcDAF-12 agonism, confirmation assay; shares compounds with hcDAF-12 act; HEK293 hcDAF-12 lit1-tk-luc reporter, luminescence; % of Δ7-dafachronic acid response; activation, % at 6.8 µM; 61% of 3,400 active; AID 743032;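 active means mean activation across triplicate tests above the threshold derived from the earlier primary screen, cut at about 5.5% in these data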;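 further: 0% = DMSO only wells and 100% = 3 µM Δ7-dafachronic acid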
hgDAF12 conf = hgDAF-12 agonism, confirmation assay; shares compounds with hgDAF12 agonist; HEK293 GAL4-hgDAF12 luciferase reporter, agonist mode; percent of butyrate response; activation, % at 6.8 µM; 80% of 3,300 active;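 active means mean activation over triplicate wells above the hit cutoff derived from the earlier primary screen, cut at about 11% in these data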;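 further: 0% = DMSO low control and 100% = 2 mM sodium butyrate high control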
LXR ag 2 = activates human LXR-beta, counter-screen for DAF-12 agonists | 3,300 tested, under 10 active | activation, % at 6.8 µM | HEK293 Gal4-LXR luciferase reporter, 24 h | shares compounds with hgDAF12 agonist;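 active means mean activation of the triplicate above a set limit carried over from the primary screen, none filed active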
* marks the source's active call; other numbers are inactive results; . = no result shown.

SMILES | hgDAF12 agonist | hcDAF-12 act | DAX1 inh-1 | AHR activator | DAX1 inh-2 | ssDAF12 agonist | DAX1 conf | SF1 mutant ctr | LXR ag | hcDAF12 conf | hgDAF12 conf | LXR ag 2
N#Cc1[nH]nc2nc[nH]c(=O)c12 | -3 | 0 | 1 | . | . | -2 | . | . | . | . | . | .
CC(=O)c1cccc(NC(=O)c2cnn3ccccc23)c1 | 14* | 5.8* | 5.6* | 14 | 1 | -1 | 6.5* | 5.2* | . | . | 12* | 1
CC(C)CC(NC(=O)C(NC(=O)C(Cc1ccc(OCc2ccccc2)cc1)NC(=O)OC(C)(C)C)C(C)C)C(N)=O (configuration not stated) | 1 | 0 | 0 | -1 | 0 | -1 | . | . | . | . | . | .
CC(=O)c1cnc(Nc2ccccc2)s1 | 0 | -1 | 1 | -4 | 0 | -1 | . | . | . | . | . | .
Cc1cc(CNC(=O)c2cc(COc3ccc(F)c(F)c3)on2)nn1C | 15* | 5.7* | 6.4* | 15 | 2 | 0 | 7.4* | 3.8* | . | . | 14* | 0
CCC(C)c1ccc(OCc2ccc(C(=O)O)o2)cc1 (configuration not stated) | 15* | 10* | 3 | -1 | -4 | 1 | . | . | 1 | 8.7* | 22* | 1
CCC(=O)N1CCN(C(=O)c2ccccc2)CC1 | -1 | -1 | 1 | 3 | -1 | -1 | . | . | . | . | . | .
C/C(=N\NC(=O)c1nn(C)c(C)c1Br)c1cccc(NC(=O)c2ccoc2C)c1 | 16* | 5.9* | 5.0* | -3 | 3 | 0 | 1 | 1 | . | . | 5 | 0
COc1cccc(NC2=C(NCCO)C(=O)c3ccccc3C2=O)c1 | -2 | 0 | -1 | 10 | 0 | -1 | . | . | . | . | . | .
CSCc1c(C(=O)OCC(=O)NC2CCCCC2)oc2ccccc12 | -1 | -1 | -2 | 2 | 1 | -1 | . | . | . | . | . | .
Cc1ccc(NC(=O)COc2ccccc2[N+](=O)[O-])nc1 | 18* | 7.3* | 4.7* | 4 | -1 | 1.7* | 11* | 5.9* | 2 | 9.3* | 12* | 1
CC1=CC(c2ccccc2)=Nc2ccc(C)cc2N1 | 19* | 13* | 5.9* | 19 | 0 | 3.5* | 15* | 8.7* | 2 | 9.6* | 19* | 1
Cc1ccc(-n2nnnc2SCC(=O)Nc2ccc3c(c2)OCCO3)cc1C | 2 | 1 | -1 | 2 | 0 | -2 | . | . | . | . | . | .
O=C(Nc1ccc2c(c1)OCO2)Nc1ccccc1F | 19* | 2 | 11* | 21 | 0 | 0 | 13* | 6.9* | . | . | 15* | 1
OC(c1ccccc1)c1nc(-c2cc3ccccc3o2)cs1 (configuration not stated) | 17* | 5 | 6.9* | . | . | 0 | 11* | 6.4* | . | . | 15* | 1
COc1ccccc1C1CC(c2ccccc2)=NN1C(=S)Nc1ccccc1 (configuration not stated) | 4 | 3 | -1 | 13 | 1 | -1 | . | . | . | . | . | .
FC(F)(F)c1cccc(-c2nc(-c3ccncc3)no2)c1 | 6 | 0 | 1 | . | 3 | -1 | . | . | . | . | . | .
Cc1ccnc(NC(=O)COc2ccccc2[N+](=O)[O-])c1 | 14* | 7.4* | 4.9* | . | 0 | 1.1* | 13* | 5.2* | 1 | 4 | 12* | 1
CCC(=O)N(Cc1cc2cc(C)c(C)cc2[nH]c1=O)C1CCCCC1 | -1 | 0 | 1 | 8 | 0 | -1 | . | . | . | . | . | .
CN(Cc1ccccc1)C(=O)COC(=O)c1ccc(Cl)cc1N | -3 | 0 | -1 | 1 | 0 | -1 | . | . | . | . | . | .
Cc1ncc(C(=O)Nc2ccccc2)[nH]1 | 21* | 4 | 4.7* | . | 3 | 1 | 11* | 6.9* | . | . | 13* | 0
Cc1ccc(Nc2nc3ccccc3s2)cc1 | 26* | 9.7* | 4.7* | 25 | 3 | 2.4* | 15* | 7.3* | 2 | 7.9* | 24* | 1
c1ccc(-c2noc(-c3ccc4ccccc4c3)n2)nc1 | . | . | . | -18 | -8 | . | . | . | . | . | . | .
O=Nc1c2cc3ccccc3[nH]c-2c2ccccc12 | 23* | 10* | 7.7* | . | 0 | 1.1* | 9.8* | 8.4* | 2 | 12* | 23* | 1
CCOC(=O)Cc1csc(NS(=O)(=O)c2cccc([N+](=O)[O-])c2)n1 | 0 | 1 | 0 | -2 | 0 | -1 | . | . | . | . | . | .
SMILES | hgDAF12 agonist | hcDAF-12 act | DAX1 inh-1 | AHR activator | DAX1 inh-2 | ssDAF12 agonist | DAX1 conf | SF1 mutant ctr | LXR ag | hcDAF12 conf | hgDAF12 conf | LXR ag 2
CCOc1cc(C(=O)O/N=C(\N)c2ccccn2)cc(OCC)c1OCC | 3 | -1 | 0 | 17 | 0 | -1 | . | . | . | . | . | .
O=C(Nc1ncccn1)c1cccc(Cl)c1 | -1 | 5 | 0 | 0 | . | 1 | . | . | . | . | . | .
CCOc1cc(C(=S)N2CCCC2)ccc1OC(=O)Cc1ccc(F)cc1 | -1 | 0 | 0 | 1 | 0 | -1 | . | . | . | . | . | .
Clc1ccc(CSc2nc3ccncc3[nH]2)cc1 | 19* | 5.9* | 8.4* | 7 | -3 | 1 | 12* | 5.9* | . | . | 19* | 1
Cc1ccc2nc(-c3ccc(NC(=O)CSc4nc(N)cc(=O)[nH]4)cc3)sc2c1 | 25* | 3 | 4.8* | 7 | 4.5* | 0 | 7.3* | 4.0* | . | . | 18* | 1
c1ccc2nc3c(ccc4ccccc43)cc2c1 | 21* | 12* | 4.5* | . | 2 | 0.9* | 12* | 10* | 1 | 11* | 16* | 1
O=C(N/N=C/c1ccccc1[N+](=O)[O-])c1ccc2c(c1)OCCO2 | 24* | 6.2* | 5.6* | 26 | -5 | 1 | 11* | 4.8* | . | . | 15* | 1
COc1ccc(-c2ccc3ccccc3n2)cc1OC | 17* | 1 | 5.3* | 2 | 1 | 0 | 7.4* | 3.4* | . | . | 12* | 1
CN(C)c1ccc(-c2csc(C(O)c3ccccc3)n2)cc1 (configuration not stated) | 14* | 4 | 6.4* | . | . | 0 | 9.5* | 8.6* | . | . | 19* | 1
